Most compounds without a hit are left out; they make up all but 5.6% or so of the library.
PHOSPHO1 block = blocks human PHOSPHO1 phosphatase activity | inhibition, % at 13.3 µM | AID 1565 | 1.1% of 290,000 active | recombinant PHOSPHO1, absorbance phosphatase assay | Q8TCT1; in the data active = inhibition above about 60%
Target sequence (Q8TCT1 whole entry, looked up): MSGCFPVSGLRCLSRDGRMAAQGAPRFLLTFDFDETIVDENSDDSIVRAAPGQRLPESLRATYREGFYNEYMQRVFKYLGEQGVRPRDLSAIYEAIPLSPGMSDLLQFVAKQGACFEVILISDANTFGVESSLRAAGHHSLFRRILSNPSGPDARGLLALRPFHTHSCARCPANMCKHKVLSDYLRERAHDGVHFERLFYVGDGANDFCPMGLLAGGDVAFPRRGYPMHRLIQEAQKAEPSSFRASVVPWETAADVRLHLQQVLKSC
PfM18AAP inh = blocks P. falciparum M18 aspartyl aminopeptidase | recombinant PfM18AAP, H-Glu-NHMec fluorogenic cleavage | 1.2% of 290,000 active | AID 1822 | inhibition, % at 7.35 µM;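 active = inhibition above the campaign mean inhibition over all tested compounds plus 3 SD, cut at about 28% in these data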
H9c2 protect = protects H9c2 cardiomyocytes from peroxide injury; H2O2 injury protection, ATPLite, 2 h; protection from H2O2 cell death, % at 20 µM; 0.63% of 360,000 active;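 active = compounds giving at least 50% protection of heart cells from peroxide-induced death in the single-dose screen, raw or plate-pattern-corrected value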
ALR H2O2 inh = human ALR oxidase inhibition via reduced H2O2 | P55789 | purified ALR, DTT oxidation, H2O2 HRP-luminol luminescence | inhibition, % (concentration not given with the values) | 3.8% of 290,000 active | AID 485317;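 active = mean replicate inhibition above about 79%, with every replicate also reaching it, limit read from the data; inconclusive = only one of the two criteria met; inactive = mean below limit and not every replicate reaching it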
Target sequence (P55789 whole entry, looked up): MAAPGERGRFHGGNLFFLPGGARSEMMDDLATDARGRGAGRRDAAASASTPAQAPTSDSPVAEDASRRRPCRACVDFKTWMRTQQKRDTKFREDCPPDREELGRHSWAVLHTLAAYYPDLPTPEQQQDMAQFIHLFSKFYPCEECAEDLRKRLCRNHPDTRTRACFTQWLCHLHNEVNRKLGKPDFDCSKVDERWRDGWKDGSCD
PfGluPho inh = PfG6PD (Plasmodium falciparum) enzyme inhibition. inhibition, % at 20 µM. PfGluPho enzyme, NADPH resazurin-diaphorase fluorescence. 0.78% of 350,000 active;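 active = inhibition reaching at least a set limit at 20 µM in the primary screen, cut at about 59% in these data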
Of the large screens only hits and unclear results are named; the others gave an inactive call.

CC1CCc2c(sc(NC(=O)c3cccn3C)c2C(N)=O)C1 (stereo unspecified)	none (no result: PHOSPHO1 block, PfM18AAP inh)
Cc1ccc(/C=C2/SC(=O)NC2=S)o1	PHOSPHO1 block 68.1 (no result: ALR H2O2 inh)
O=C(CN1CCCC1)Nc1c(C(=O)C2CC2)oc2ccccc12	none
COc1ccc(N2CCN(C(=O)CCCCn3c(=O)[nH]c4ccsc4c3=O)CC2)cc1	ALR H2O2 inh 83
CCOc1ccc(/C=N/n2c(C3CCCCC3)n[nH]c2=S)cc1	none
COc1ccc(/C=C/C(=O)c2ccc(OC)cc2OC)cc1	ALR H2O2 inh 94
NS(=O)(=O)c1cccc(NC(=O)COC(=O)Cc2ccc(S(=O)(=O)N3CCOCC3)s2)c1	none (no result: PHOSPHO1 block, PfM18AAP inh, ALR H2O2 inh)
O=C(Nc1nc(-c2ccccn2)cs1)C1CC1	none
Cc1ccc(C(=O)c2sc3nsc(C)c3c2N)cc1	PHOSPHO1 block 98
Cc1ccc(-c2csc(N3CCN(CCCn4c(-c5ccncc5)nc5ccccc54)CC3)n2)cc1	none
COc1ccc(C(N)=O)c(OCC(=O)Nc2cc(C)on2)c1	none (no result: PHOSPHO1 block, PfM18AAP inh)
O=C(CSc1n[nH]c(=O)n1C1CC1)c1c[nH]c2ccccc12	none (no result: PHOSPHO1 block, PfM18AAP inh)
CS(=O)(=O)c1cccc(S(=O)(=O)N2CCCCCC2)c1	none
COc1ccccc1CC1(C)C(=O)Nc2c(Cl)cccc21 (stereo unspecified)	none (no result: PHOSPHO1 block, PfM18AAP inh, ALR H2O2 inh, PfGluPho inh)
O=C(CSc1nnc(COc2ccccc2)n1-c1ccccc1)c1ccccc1	PHOSPHO1 block 76
Nc1ccccc1C(O)(Cc1ccccc1)c1ccccc1 (stereo unspecified)	ALR H2O2 inh 99
O=C(NNC(=S)NCc1ccc(Cl)cc1)c1ccc2c(c1)OCO2	none
Cc1ccc(OCCSCc2nc3ccccc3[nH]2)cc1	none
COC(=O)C1=C(C(=O)OC)SC(=C2C(=S)C(C)(C)N(C(=O)C(C)C)c3ccccc32)S1	PHOSPHO1 block 80.4
CCCCNc1c(N)n(CCC)c(=O)[nH]c1=O	none
COc1ccc(-c2cc(-c3nnc(COC(=O)C4CC4C)o3)c3ccccc3n2)cc1OC (stereo unspecified)	H9c2 protect 85.1
COc1cccc(-c2cnc3c(NC(C)=O)cc(-c4cccc(C(=O)NCCN(C)C)c4)cn23)c1	none (no result: PHOSPHO1 block, PfM18AAP inh, ALR H2O2 inh, PfGluPho inh)
O=C(NCCc1ccc(O)cc1)c1ccc(Cl)cc1	ALR H2O2 inh 79
Cc1c(Cl)cccc1Nc1ccccc1C(=O)O	ALR H2O2 inh 97.9
Cc1ccc2c(c1)[C@@H]1[C@H](CO2)[C@H](c2ccccc2)[C@@]2(C)C(=O)N[C@H](C)C(=O)N12	none (no result: PHOSPHO1 block, PfM18AAP inh)
COCc1cc(=O)n2[nH]cc(-c3ccccc3)c2n1	none
CCOc1ccccc1N1CCN(C(=O)c2ccc(OCC(=O)N3CCOCC3)c(OC)c2)CC1	none
O=C(CNc1ccccc1)N/N=C/c1c[nH]c2ccccc12	ALR H2O2 inh 89.2
CC1CCCN(c2nc3ccccc3nc2C(C#N)S(=O)(=O)c2cccs2)C1 (stereo unspecified)	PHOSPHO1 block 102, ALR H2O2 inh 97
CCOC(=O)N1CCN(c2c(NCCCN(C)c3ccccc3)c(=O)c2=O)CC1	ALR H2O2 inh 99
O=C1c2cccc3c([N+](=O)[O-])ccc(c23)C(=O)N1O	ALR H2O2 inh 90
O=C(NCC(=O)N1CCCCCCC1)c1ccc(Br)o1	none (no result: PHOSPHO1 block, PfM18AAP inh)
C=CCC[C@@H](Cc1ccc(F)cc1)C(=O)OC[C@@H](Cc1c[nH]c2ccccc12)NC(=O)[C@H](CC=C)CC(=O)N[C@H](CO)Cc1ccccc1	none (no result: PHOSPHO1 block, PfM18AAP inh)
O=C(CS(=O)(=O)c1ccccc1)Nc1nc(-c2ccccc2)cs1	ALR H2O2 inh 99.3
CCCCN(CC)S(=O)(=O)c1ccc(C(=O)Nc2nnc(CSC)o2)cc1	none
C=CCn1c(SCC(=O)c2c(N)n(C)c(=O)n(C)c2=O)nnc1-c1ccoc1C	none (no result: PHOSPHO1 block, PfM18AAP inh)
CN(C(=O)CSc1nc(-c2ccc(C(C)(C)C)cc2)c(C#N)c(=O)[nH]1)C1CCCCC1	ALR H2O2 inh 93
CCS(=O)(=O)C1=NN2C(=N)/C(=C\c3ccc(OS(=O)(=O)c4ccccc4)c(OC)c3)C(=O)N=C2S1	ALR H2O2 inh inconclusive (no result: H9c2 protect, PfGluPho inh)
CCC(=O)OCCNc1cc(SCCC(=O)OC)c2nonc2c1[N+](=O)[O-]	H9c2 protect 54
COc1cc(NC(=O)c2cc3ccccc3cc2OC)ccc1NC(=O)c1cccs1	H9c2 protect 63
CCCCNC(=S)NNC(=O)c1csc2ccccc12	PHOSPHO1 block 62
COc1cc(NC(=O)CSc2ccc(-c3ccccn3)nn2)cc(OC)c1	H9c2 protect 69.5
Cc1cc(C)c(OCC(=O)Nc2nc(-c3ccccn3)cs2)c(C)c1	H9c2 protect 63.1
Cc1ccc(NC2CCCN(C(=O)c3cn4cc(Cl)ccc4n3)C2)cc1C (stereo unspecified)	ALR H2O2 inh 99
Cc1ccc(/C=C/C(=O)OC(C)C(=O)NC2CCCCC2C)o1 (stereo unspecified)	none (no result: PHOSPHO1 block, PfM18AAP inh)
COc1ccc(NS(=O)(=O)c2ccc(O)c(NS(=O)(=O)c3ccc(NC(C)=O)cc3)c2)cc1	none (no result: PHOSPHO1 block, PfM18AAP inh)
COc1cc(CNc2ccc(NC(C)=O)cc2)ccc1OCc1ccccc1C	none
Cc1cc(C(C)(C)C)nc2[nH]n(-c3ccccc3)c(=O)c12	ALR H2O2 inh 96
COc1cccc(C(=O)N2CCCc3ccccc32)c1OC	none (no result: PHOSPHO1 block, PfM18AAP inh, ALR H2O2 inh)
Cc1ccc[n+](CC(=O)c2ccc(Br)cc2)c1C	none
COc1cccc(Nc2nc(N)c([N+](=O)[O-])c(N3CCOCC3)n2)c1	none (no result: ALR H2O2 inh)
O=C(NN=Cc1ccc(O)c(O)c1)c1ccccc1	none (no result: PHOSPHO1 block, PfM18AAP inh, ALR H2O2 inh, PfGluPho inh)
O=C(c1ccccc1)c1coc2c1C(=O)c1ccccc1C2=O	none
CCCn1c(=N)n(CC(=O)c2ccc(Cl)cc2)c2ccccc21	none
CSCCC(NC(=O)c1ccco1)C(=O)NC1CCC(C)CC1 (stereo unspecified)	none (no result: PHOSPHO1 block, PfM18AAP inh, ALR H2O2 inh)
COc1ccc2nc(N3CCCC3)[nH]c2c1	ALR H2O2 inh 96
Nc1ccc(N2CCN(c3ccccc3)CC2)c(F)c1	ALR H2O2 inh 78.8
O=C1COc2ccc(C(=O)/C=C/c3ccccc3)cc2N1	ALR H2O2 inh 97
CCc1c(O)nc(SCC(=O)Nc2ccc(OC)cc2)n(C2CCCCC2)c1=O	ALR H2O2 inh 99
CCOC(=O)Cc1c(C)nc2c(-c3ccc(Cl)cc3)c[nH]n2c1=O	H9c2 protect 51.8, ALR H2O2 inh 97.8
[O-]/[N+](=C/c1ccco1)c1ccccc1	none
COc1ccc(-c2nc3c(Cl)cc(C(F)(F)F)cn3c2Cc2cccc(F)c2)cc1OC	none (no result: PHOSPHO1 block, PfM18AAP inh, ALR H2O2 inh, PfGluPho inh)
Cc1nnc(SCC(=O)Nc2ccc(N3CCOCC3)cc2)o1	PHOSPHO1 block 63 (no result: ALR H2O2 inh)
Cc1ccc(C)c(CC(=O)N2CCCCC2c2cc(C(=O)Nc3ccc(F)c(Cl)c3)no2)c1 (stereo unspecified)	none (no result: PHOSPHO1 block, PfM18AAP inh, ALR H2O2 inh, PfGluPho inh)
Oc1ccc(Nc2nc(-c3ccc(O)cc3)cs2)cc1	ALR H2O2 inh 100.0
Cc1ccc(NC2CCCN(C(=O)c3ccc(C)c(N4CCNC4=O)c3)C2)cc1C (stereo unspecified)	ALR H2O2 inh 93
O=c1[nH]nc(CNc2ccc(C(F)(F)F)cc2)c2ccccc12	H9c2 protect 69

Screening data from PubChem.
